LMP1 NFkB inh = inhibitors of Epstein-Barr LMP1-induced NF-kappaB reporter; LMP1-induced NF-kappaB luciferase reporter cells, luminescence; inhibition, % at 12.5 µM; 350,000 compounds, 0.69% hits; in the data active = inhibition above about 41%; inconclusive = no clear call, values can overlap the other calls;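 also: 0% = neutral control wells and 100% = reference inhibitor control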
HSF-1 act = increases HSF-1 driven luciferase reporter signal. NIH3T3-HGL HSF-1 luciferase reporter, MG132, 8 h; 100% = twice DMSO control signal. activation, % at 9 µM. 300,000 compounds, 1.7% hits;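 active = mean replicate activation of at least 50% with a set share of replicates each reaching 50%; inconclusive = only one of those two conditions met; inactive = mean below 50% and too few replicates reaching it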;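 also: 0% = median of the neutral control wells and 100% = twice that signal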
HSF1 inhib = HSF1 inhibition; 300,000 compounds, 0.77% hits; activity change, negative = inhibition, % at 7.5 µM (by protocol); NIH3T3-HGL HSE-luciferase, MG132-induced, luminescence 8 h; active compounds read low; AID 2098;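 active = more than half of replicate wells show activity change below -50%, luminescence cut by over half; inconclusive = some wells, but at most half, below -50%; inactive = no replicate well below -50%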;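 also: luciferase reports HSF-1 transcriptional activity via heat shock element; 0% = median of DMSO wells and -100% = zero luminescence signal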
TROY NFkB inh = blocks TROY-dependent signaling in reporter cells. 360,000 compounds, 0.98% hits. AID 1347056. Q293 LMP1-TROYcd NF-kB luciferase reporter, 4 h. inhibition, % at 10 µM;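 active = compounds whose plate-normalised and pattern-corrected inhibition of the luciferase reporter signal at the single screening dose is 50% or more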
LGR2 antag = inhibitors of bursicon-induced Drosophila LGR2 receptor cAMP signaling. inhibition, % at 9.99 µM. 380,000 compounds, 0.35% hits. HEK293 LGR2, CRE-luciferase, bursicon-stimulated, 4 h. AID 720647;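 active = drop in luminescence signal, shown as inhibition above about 50% in the replicate tests, limit read from the data, passing the limit was not always enough; inconclusive = probably only some replicates passing the limit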;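 also: agonist challenge used bursicon conditioned medium at about half maximal strength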
TWEAK-Fn14 inh = inhibitors of TWEAK-Fn14 interaction signaling | inhibition, % at 10 µM | TWEAK-stimulated Fn14 reporter cells, luciferase luminescence, 8 h | 360,000 compounds, 2% hits; in the data active = inhibition above about 50%
Active calls of the source: *; ? = inconclusive; / = no result shown. This is a sample that favours compounds with a hit; in the whole collection about 3.6% have one here.

SMILES	LMP1 NFkB inh	HSF-1 act	HSF1 inhib	TROY NFkB inh	LGR2 antag	TWEAK-Fn14 inh
CCC(c1nnnn1CCc1ccccc1)N(Cc1ccco1)Cc1cc2c(C)ccc(C)c2[nH]c1=O (stereo unspecified)	9.2	127.6*	75.2	6.5	/	29.3
C[C@@H]1CN([C@H](C)CO)C(=O)c2cc(NC(=O)c3ccncc3)ccc2O[C@@H]1CN(C)Cc1ccc(C(=O)O)cc1	/	/	/	/	-3.8	/
CC1(C)Cc2nc3[nH]c(=S)n(-c4ccccc4)c(=O)c3cc2CO1	2.7	-72.0	-61.6*	1.9	-5.5	-3.3
COc1ccccc1-c1cn(CC[C@H]2CC[C@@H](NS(=O)(=O)c3ccccc3C)[C@H](CO)O2)nn1	/	/	/	/	-5.2	/
O=c1[nH]c(NC2CCN(S(=O)(=O)c3ccccc3C(F)(F)F)CC2)nc2c1CCCC2	53.4*	-3.4	0.4	36.2	9.6	31.6
O=C(NCC[C@H]1CC[C@@H](NS(=O)(=O)Cc2ccccc2)[C@@H](CO)O1)C1CCOCC1	/	/	/	/	0.3	/
CCCNC(=O)Nc1ccc2c(c1)C(=O)N(C)C[C@H](OC)[C@@H](C)CN(C(=O)CC)[C@H](C)CO2	/	/	/	/	-2.9	/
CCOc1ccc(CNCCCSc2ncccn2)cc1OC	1.2	-74.4	-67.9*	16.1	4.0	0.9
Fc1ccc2[nH]c3c(NCc4ccccc4)ncnc3c2c1	32.4	16.5	3.2	52.1*	14.8	44.4
O=C(OCC(=O)N1CCN(C(=O)c2ccco2)CC1)c1sc2cc(F)ccc2c1Cl	0.0	-65.6	-54.7*	-5.6	/	-5.6
O=C(O)C[C@H]1CC[C@@H](NC(=O)CCN2CCCCC2)[C@H](CO)O1	/	/	/	/	-4.4	/
S=C(Nc1ccc(N2CCOCC2)cc1)Nc1ccc2nc(-c3ccco3)c(-c3ccco3)nc2c1	0.9	-17.3	-9.0	4.0	/	71.6*
CN(c1ccccc1)C1CCCCC1NS(=O)(=O)c1ccc(Cl)cc1 (stereo unspecified)	-6.1	30.8	22.3	8.6	-62.1	17.8
CN(C)CC(=O)N1CC2(C1)[C@@H](c1ccccc1)[C@@H](CO)N2C(=O)C1CCCC1	/	/	/	/	-5.2	/
CCCOC(=O)Nc1nc(-c2ccc(C)cc2)c(C)s1	-3.8	7.5	-2.7	-40.4	-9.0	-17.2
CCNC(=O)C[C@H]1CC[C@H]2[C@H](COc3ccc(NC(=O)c4cc(C)on4)cc3C(=O)N2C)O1	/	/	/	/	8.1	/
O=C(C[C@H]1CC[C@@H]2[C@H](COC[C@H](O)CN2S(=O)(=O)c2ccc(Cl)cc2)O1)N[C@H]1CCN(Cc2ccccc2)C1	/	/	/	/	-14.9	/
CCN(CC)S(=O)(=O)c1ccc(NC(=O)C2CC(=O)N(c3ccc4c(c3)OCCO4)C2)cc1 (stereo unspecified)	8.8	/	/	6.6	6.7	60.2*
CCCN(CCC)S(=O)(=O)c1ccc(NC(=O)Cc2cccs2)cc1	-1.0	3.6	8.5	-6.7	/	1.5
CC1=NN(c2ccc(C)cc2)C(=O)/C1=C\C=C\c1ccccc1	-6.5	14.3	7.0	-4.9	0.4	94.4*
Cc1ccc(C)c(OCC(=O)Nc2c[nH]c(=O)[nH]c2=O)c1	12.8	1.5	-0.4	-10.2	2.4	-39.2
COc1cc(OC)cc(C(=O)Oc2ccc(/C=N/Nc3nc4ccccc4s3)cc2OC)c1	-34.5	82.4*	39.8	-58.5	-37.6	-27.2
CCC(c1nnnn1Cc1ccco1)N(CCc1ccccc1)Cc1cc2cc(C)ccc2[nH]c1=O (stereo unspecified)	-4.7	10.4	21.2	6.4	/	1.5
O=c1c2ccccc2nc(SCc2ccc([N+](=O)[O-])cc2)n1-c1ccc(Cl)cc1	0.2	12.3	3.8	-8.6	/	-25.4
C[C@@H]1CN([C@@H](C)CO)C(=O)c2cc(NC(=O)CCCCCC(=O)Nc3ccccc3N)ccc2O[C@@H]1CN(C)C(=O)Nc1ccc(C(F)(F)F)cc1	/	/	/	/	2.1	/
SMILES	LMP1 NFkB inh	HSF-1 act	HSF1 inhib	TROY NFkB inh	LGR2 antag	TWEAK-Fn14 inh
O=C(NCCc1ccccc1)C(=O)c1cn(CC(=O)N2CCCC2)c2ccccc12	-3.0	52.4*	17.8	10.7	13.1	2.6
CC=Cc1ccc2n(c1=O)C[C@H]1[C@H](CO)[C@@H](C(=O)N3CCc4ccccc4C3)[C@@H]2N1CC (mixture of isomers)	/	/	/	/	10.6	/
Clc1ccccc1CSc1nnc(-c2ccncc2)o1	-10.7	?	8.8	-49.6	/	-12.4
CS(=O)(=O)c1sc(C#N)c2c1C(=O)CC(c1ccccc1)C2 (stereo unspecified)	23.9	88.5*	72.0	80.0*	58.0*	64.3*
CCS(=O)(=O)Nc1ccc2c(c1)C(=O)N(C)[C@@H]1CC[C@H](CC(=O)N3CCOCC3)O[C@@H]1CO2	/	/	/	/	0.0	/
O=C(CCC1CCCC1)N=C1SC2CS(=O)(=O)CC2N1c1ccccc1F (stereo unspecified)	-1.7	64.3*	19.4	5.0	-11.1	30.8
CNC[C@H]1Oc2ccc(NC(=O)CCCN(C)C)cc2C(=O)N([C@@H](C)CO)C[C@H]1C	/	/	/	/	-3.0	/
CC(C)NC(=O)COc1coc(CN2CCN(c3cccc(Cl)c3)CC2)cc1=O	0.6	4.2	-3.1	-11.2	6.5	31.7
Clc1ccc(-c2ncc3ccccn23)cc1	-20.2	63.1*	38.5	-12.7	9.6	-11.4
Cc1ccc2nc(NC(=O)c3ccccc3F)sc2c1	-28.8	14.8	2.1	7.5	39.6	68.9*
Cn1nnnc1Sc1ncnc2scc(-c3ccccc3Cl)c12	14.3	/	/	37.7	22.1	51.5*
C[C@@H]1CCCCO[C@@H](CN(C)C(=O)Nc2ccc(F)cc2)[C@@H](C)CN([C@H](C)CO)C(=O)c2cc(NS(C)(=O)=O)ccc2O1	/	/	/	/	1.5	/
C[C@@H]1CN([C@@H](C)CO)C(=O)c2cc(N(C)C)ccc2O[C@@H](C)CCCCO[C@@H]1CN(C)C(=O)CCCN(C)C	/	/	/	/	20.7	/
CNC[C@@H]1OCCCC[C@H](C)Oc2ccc(NC(=O)NC3CCCCC3)cc2C(=O)N([C@H](C)CO)C[C@@H]1C	/	/	/	/	-10.2	/
Cc1ccc(S(=O)(=O)Nc2ccc3c(c2)C(=O)N([C@H](C)CO)C[C@H](C)[C@H](CN(C)Cc2ccc(Cl)c(Cl)c2)OCCCC[C@H](C)O3)cc1	/	/	/	/	15.2	/
CCOC(=O)c1sc(NC(=O)c2ccc(S(=O)(=O)N(C)C)cc2)cc1C	-20.3	1.8	1.9	26.4	/	-0.7
Cc1ccc2[nH]c(=O)c(CN(CCCN3CCOCC3)C(=O)NC3CCCCC3)cc2c1	-7.7	-5.0	-8.2	7.9	/	5.0
O=S1(=O)C=C(Sc2nc3ccccc3s2)c2ccccc21	/	-86.8	-87.3*	/	/	/
O=C(O)C1CSC(c2ccc3c(c2)OCO3)N1 (stereo unspecified)	-24.8	-67.9	-56.2*	-33.8	-23.9	-4.8
